Measurements published in PubChem BioAssay (NCATS).
Results filed as inconclusive are left out. The source made the active and inactive calls. Calls come from the whole dose curve; as a rule, active = well fitted curve in the direction sought with a large enough effect; inconclusive = small, poorly fitted or top-dose-only effect, or another doubt; inactive = no such curve, though single readings can be large; an effect the other way counts as inactive or inconclusive.

Experiments:
[1] = biological target: Cellular tumor antigen p53 (Homo sapiens) (UniProt P04637); assay: Primary qHTS for small molecule compounds that upregulate eGFP-tagged delta133p53alpha (in N-terminal) cells. (AID 2060322); conditions: NCI-H358 eGFP-delta133p53alpha fluorescence, 24 h; activation: stronger effect = higher value;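 note: cells pre-induced with doxycycline then dosed without doxycycline; 0% = DMSO vehicle and 100% = reference activator; nearly all actives have a fitted effect of over 75% in size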
Summary of the method: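 NCI-H358 cells pre-induced 24 h with 10 ng/ml doxycycline for eGFP-delta133p53alpha, plated dox-free and exposed 24 h at 37C to titrated compounds. Fixed, Hoechst-stained; gated GFP peak intensity by laser scanning cytometry, normalized to DMSO (0%) and 57.5 uM 5-azacytidine (100%).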

[2] = biological target: Aldehyde dehydrogenase, mitochondrial (Homo sapiens) (UniProt P05091); assay: qHTS for Inhibitors of the Aldehyde Dehydrogenase Family (ALDH2) Primary screen (AID 2061308); conditions: ALDH2 enzyme inhibition qHTS, 1536-well; series mostly up to 56 µM;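 note: plate controls were vehicle for no effect and reference inhibitor for full effect; nearly all actives have a fitted effect of over 55% in size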
[3] = biological target: Retinaldehyde dehydrogenase 3 (Homo sapiens) (UniProt P47895); assay: qHTS for Inhibitors of the Aldehyde Dehydrogenase Family (ALDH1A3) Primary screen (AID 2061315); conditions: ALDH inhibition qHTS; series mostly up to 56 µM;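 note: plate controls were DMSO vehicle for no effect and reference inhibitor for full effect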

Cellular tumor antigen p53 (Homo sapiens), sequence (P04637 whole entry, looked up): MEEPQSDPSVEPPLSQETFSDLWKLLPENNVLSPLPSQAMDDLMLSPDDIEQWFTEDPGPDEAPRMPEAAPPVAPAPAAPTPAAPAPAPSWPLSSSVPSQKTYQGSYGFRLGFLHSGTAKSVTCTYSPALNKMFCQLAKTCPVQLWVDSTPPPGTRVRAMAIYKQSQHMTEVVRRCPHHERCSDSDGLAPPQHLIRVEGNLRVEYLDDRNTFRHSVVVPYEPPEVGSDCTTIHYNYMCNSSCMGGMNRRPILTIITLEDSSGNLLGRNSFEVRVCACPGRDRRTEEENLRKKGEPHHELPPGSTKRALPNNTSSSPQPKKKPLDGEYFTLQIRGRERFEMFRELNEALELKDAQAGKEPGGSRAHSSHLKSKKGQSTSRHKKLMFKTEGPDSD

c1ccc(-c2cnn3cc(-c4ccc(OCCN5CCOCC5)cc4)cnc23)cc1
inactive: activation [1] -17% | Potency [2] | Potency [3]

CC1=C(C)C(=O)OC(C(C)C2CCC3C4C5OC5C5(O)CC(OC6OC(CO)C(OC7OC(C)C(O)C(O)C7O)C(O)C6O)CC(O)C5(C)C4CCC23C)C1 (configuration not stated)
inactive: activation [1] 3.57% | Potency [2] | Potency [3]

CC(O)C1CCC2C3CCC4CC(OC5OC(C(=O)O)C(O)C(O)C5O)CCC4(C)C3CCC12C (configuration not stated)
inactive: activation [1] -17% | Potency [2] | Potency [3]

CCC(CC)Nc1nc(C)c(-c2ccc(OC(F)(F)F)cc2OC)nc1OC
inactive: activation [1] -3.57% | Potency [2] | Potency [3]
